Drawing on PubChem BioAssay (NCI), this text covers growth for eight molecules.

This is part of a sample that, as a whole, favours compounds with a hit. Of some 83,000 tested, about 20% had one in any assay.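 A percent growth of 40 corresponds to 60% growth inhibition; 0 means no net growth; -100 means all cells died. Active threshold: below 10.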 Unmarked numbers belong to inactive results. Active and inactive are the calls of the source.

Test systems include NCI-H23 lung; NCI-H226 lung; NCI-H322M lung; HOP-62 NSCLC; NCI-H460 lung; 786-0 renal; DU-145 prostate; MDA-MB-231 breast; SF-268 CNS; SNB-19 CNS; UACC-62 melanoma; SK-MEL-28 melanoma; SN12C renal; UO-31 renal; OVCAR-5 ovarian; OVCAR-3 ovarian; NCI/ADR-RES ovarian; MDA-MB-435 melanoma; MCF7 breast; KM12 colon.
Assay in all cases: NCI-60 one-dose screen, 48 h (100 = growth as untreated, 0 = no growth, -100 = all killed)
Conditions in all cases: 10 µM unless noted

`CC(C)CCC[C@@H](C)[C@H]1CC[C@H]2[C@@H]3CC=C4C[C@@H](OC(=O)Cc5ccc(N(CCCl)CCCl)cc5)CC[C@]4(C)[C@H]3CC[C@]12C`: the growth with NCI-H23 lung is 107%; in the assay on NCI-H226 lung it was 94.3%; in the assay on NCI-H322M lung, 214%; in the assay with HOP-62 NSCLC it was 105%; with NCI-H460 lung, 97.8%; in the assay on 786-0 renal it was 96.7%. The growth with DU-145 prostate was 116%; in the assay on MDA-MB-231 breast it was 101%; with SF-268 CNS, 108%; in the assay on SNB-19 CNS, 107%; with UACC-62 melanoma, 94.4%; in the assay on SK-MEL-28 melanoma, 111%. Also, the growth in the assay with SN12C renal was 99.9%; with UO-31 renal, 90%; in the assay with OVCAR-5 ovarian, 98.2%; with OVCAR-3 ovarian, 112%; in the assay on NCI/ADR-RES ovarian, 102%; with MDA-MB-435 melanoma, 113%. The growth is 99% in the assay on MCF7 breast and 109% in the assay with KM12 colon.

Take `O=[N+]([O-])c1ccccc1N1CCNCC1`: the growth is 96.4% in the assay with NCI-H23 lung; 107% in the assay on NCI-H226 lung; 96% in the assay with NCI-H322M lung; 89.4% in the assay with HOP-62 NSCLC; 109% in the assay with NCI-H460 lung; 94.1% in the assay on 786-0 renal. Moreover, the growth in the assay on DU-145 prostate was 108%; with MDA-MB-231 breast it was 114%; with SF-268 CNS it was 95.2%; in the assay on SNB-19 CNS, 102%; in the assay on UACC-62 melanoma, 95.8%; in the assay on SK-MEL-28 melanoma, 104%. For the same molecule, the growth in the assay on SN12C renal is 97.1%; in the assay with UO-31 renal, 84.6%; in the assay with OVCAR-5 ovarian, 94%; in the assay with OVCAR-3 ovarian, 101%; with NCI/ADR-RES ovarian, 93.6%; with MDA-MB-435 melanoma it was 103%. The growth was 105% in the assay on MCF7 breast and 101% in the assay with KM12 colon.

In the case of `[O]=[Sn]([CH]1CCCCC1)[CH]1CCCCC1`, the growth was -93.5% (active) with NCI-H23 lung; -74% (active) in the assay on NCI-H226 lung; -96.7% (active) in the assay with NCI-H322M lung; -91.8% (active) with HOP-62 NSCLC; -85.8% (active) in the assay with NCI-H460 lung; -97.6% (active) in the assay with 786-0 renal. The growth was -98% (active) in the assay on DU-145 prostate; -78.3% (active) with MDA-MB-231 breast; -98.9% (active) with SF-268 CNS; -84.4% (active) with SNB-19 CNS; -93.3% (active) with UACC-62 melanoma; -94.8% (active) with SK-MEL-28 melanoma. Further, the growth in the assay with SN12C renal was -80.5% (active); in the assay on UO-31 renal, -90.4% (active); in the assay with OVCAR-5 ovarian, -97.1% (active); with OVCAR-3 ovarian, -98% (active); in the assay with NCI/ADR-RES ovarian, -83.2% (active); with MDA-MB-435 melanoma it was -88.4% (active). The growth with MCF7 breast is -88% (active); in the assay with KM12 colon it was -94% (active).

Regarding `O=C(O)c1nn(Cc2ccc(Cl)cc2)c2ccccc12`, the growth is 105% in the assay with NCI-H23 lung; 101% with NCI-H226 lung; 127% with NCI-H322M lung; 108% in the assay on HOP-62 NSCLC; 105% with NCI-H460 lung; 108% with 786-0 renal. The growth in the assay on DU-145 prostate was 120%; in the assay with MDA-MB-231 breast, 107%; in the assay with SF-268 CNS it was 109%; in the assay on SNB-19 CNS, 96.7%; with UACC-62 melanoma it was 102%; in the assay on SK-MEL-28 melanoma, 119%. The growth with SN12C renal is 93.7%; in the assay on UO-31 renal, 95.7%; in the assay with OVCAR-5 ovarian, 108%; in the assay on OVCAR-3 ovarian it was 132%; with NCI/ADR-RES ovarian it was 112%; in the assay on MDA-MB-435 melanoma, 116%. Moreover, the growth in the assay with MCF7 breast is 99.7%; in the assay with KM12 colon, 109%.

Take `CC(C)C1c2ccc(O)cc2Oc2nc(N)c(C#N)c(N)c21` (stereo not drawn): the growth in the assay on NCI-H23 lung was 105%; with NCI-H226 lung it was 93.6%; with NCI-H322M lung it was 93.8%; with HOP-62 NSCLC, 92.9%; in the assay with NCI-H460 lung, 107%; in the assay on 786-0 renal, 96.1%. Besides, the growth with DU-145 prostate is 115%; with MDA-MB-231 breast, 89.9%; in the assay with SF-268 CNS it was 112%; with SNB-19 CNS it was 101%; in the assay on SK-MEL-28 melanoma it was 117%; in the assay on SN12C renal, 103%. Besides, the growth is 89.2% in the assay on UO-31 renal; 104% in the assay with OVCAR-5 ovarian; 124% in the assay on OVCAR-3 ovarian; 102% with NCI/ADR-RES ovarian; 103% in the assay with MDA-MB-435 melanoma; 124% in the assay with MCF7 breast. In addition, the growth with KM12 colon was 103%.

With `Cc1ccccc1O`, the growth with NCI-H23 lung is 105%; in the assay with NCI-H226 lung it was 97%; in the assay with NCI-H322M lung it was 114%; in the assay on HOP-62 NSCLC, 95.4%; in the assay with NCI-H460 lung, 117%; in the assay with 786-0 renal, 105%. The growth in the assay on DU-145 prostate was 120%; in the assay with MDA-MB-231 breast it was 115%; with SF-268 CNS, 109%; in the assay with SNB-19 CNS, 107%; with UACC-62 melanoma, 107%; with SK-MEL-28 melanoma, 111%. Further, the growth in the assay on SN12C renal was 105%; with UO-31 renal, 82.6%; with OVCAR-5 ovarian, 121%; with OVCAR-3 ovarian, 130%; in the assay with NCI/ADR-RES ovarian it was 100%; in the assay on MDA-MB-435 melanoma, 117%. In addition, the growth with MCF7 breast was 119%; in the assay with KM12 colon it was 106%.

With `ClCCN(CCCl)c1nc(Cl)c(C2CC(c3ccccc3)=NN2c2ccccc2)s1` (stereo not drawn), the growth is 86.8% in the assay on NCI-H23 lung; 83.3% in the assay on NCI-H226 lung; 86.9% with NCI-H322M lung; 79.5% in the assay on HOP-62 NSCLC; 89.1% with NCI-H460 lung; 91.7% in the assay with 786-0 renal. Also, the growth in the assay with DU-145 prostate was 99.7%; in the assay with MDA-MB-231 breast, 88.1%; in the assay on SF-268 CNS, 88.9%; in the assay on SNB-19 CNS, 79.9%; with UACC-62 melanoma, 60.9%; with SK-MEL-28 melanoma, 98.6%. For the same molecule, the growth is 90.4% in the assay with SN12C renal; 72.4% with UO-31 renal; 99.5% with OVCAR-5 ovarian; 99.9% in the assay on OVCAR-3 ovarian; 103% in the assay on NCI/ADR-RES ovarian; 103% with MDA-MB-435 melanoma. Also, the growth is 91.6% in the assay on MCF7 breast and 98.3% in the assay on KM12 colon.

For the molecule `COc1cc(/C=C\c2cc(OC)c(OC)c(OC)c2)cc(N/C=C\C(=O)c2ccc(OC(F)(F)F)cc2)c1OC`, the growth is 26.2% in the assay on NCI-H23 lung; 54.4% in the assay with NCI-H226 lung; 42.4% with NCI-H322M lung; 23.8% in the assay with HOP-62 NSCLC; 4.92% (active) with NCI-H460 lung; 34.3% in the assay on 786-0 renal. Besides, the growth is 14.4% in the assay on DU-145 prostate; -16.9% (active) in the assay on MDA-MB-231 breast; 41.7% in the assay with SF-268 CNS; 74.6% in the assay on SNB-19 CNS; 62.2% with SK-MEL-28 melanoma; 36.5% in the assay on SN12C renal. The growth in the assay with UO-31 renal was 32.9%; with OVCAR-5 ovarian, 44.2%; in the assay with OVCAR-3 ovarian, -8.54% (active); in the assay with NCI/ADR-RES ovarian, 5.87% (active); with MDA-MB-435 melanoma it was -42.2% (active); in the assay with MCF7 breast, 17.2%. The growth in the assay with KM12 colon was 16.6%.
